In PubChem BioAssay (NCI) one finds growth data, which are given here for 37 molecules.

Values joined by “and” are separate entries in the source; they are usually repeats but may differ in a detail not shown here. Equal entries are not always repeated. This is part of a sample that, as a whole, favours compounds with a hit. Of some 83,000 tested, about 20% had one in any assay.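 Results are percent growth after 48 hours of single-concentration exposure. 100 means growth as in untreated cells, lower positive values show inhibition; negative values down to -100 show cell death.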 Unmarked numbers belong to inactive results. Active and inactive are the calls of the source. Rule for the calls: active = growth percent below 10; inactive = the rest.

In the first assay the test system is OVCAR-8 ovarian. Put plainly: NCI-60 one-dose screen, 48 h (100 = growth as untreated, 0 = no growth, -100 = all killed). The following applies: 10 µM unless noted.
`CCCCn1c(=O)c(C(=O)NCc2ccccc2Cl)c(O)c2ccccc21`: the growth is 81.1%.

Consider `O=C(NCCCN1CC1)Nc1cccc2ccccc12`, for which the growth is 80.1% and 79.3%.

With `Oc1cc(N2CC2)c(O)cc1N1CC1`, the growth is 11.2%.

Take `CC12CCC3C4CCC(=O)C=C4CCC3C1CC1CC(=O)OC12` (centres undefined): the growth is 97.2%.

As to `CCOP(=O)(OCC)C(=O)N(CC)CC`, the growth was 96.1%.

As for `C#Cc1cccc(Nc2nc(Cl)nc3cc(NC(=O)CF)ccc23)c1`, the growth is 88.2%.

As to `CC[C@H](C)[C@H](NC(=O)[C@H]1CCCCN1C)C(=O)N(C)[C@H](C(=O)NC12CC(C(=O)N[C@@H](Cc3ccccc3)C[C@H](C)C(=O)OC)(C1)C2)C(C)C`, the growth was 96.8%.

Regarding `CN1CCC2(CC1)C(C#N)C(=O)NC(=O)C2C#N` (centres undefined), the growth is 99%.

In the case of `CC12CCC3C(CCC4CC(O)CCC43C)C1CCC2=O` (centres undefined), the growth was 99.9%.

On to `C=CC[PH+](c1ccccc1)c1ccccc1.C=CC[PH+](c1ccccc1)c1ccccc1.[Pt+2].[S-]c1nc2ccccc2[nH]1.[S-]c1nc2ccccc2[nH]1`, for which the growth was 2.64% (active).

For the molecule `Cc1cc[c-]cc1.Fc1c[c-]c(-c2ccccn2)c(F)c1.[Pt+2].c1ccc([PH+](c2ccccc2)c2ccccn2)cc1`, the growth is 34%.

As to `C=C[Se]CC(=O)/C=C/c1ccccc1`, the growth was 59.5%.

As for `CCCCCCCCCCCCCCCCCC1OCC(COC(=O)O[C@@H](C(=O)O[C@H]2C[C@@]3(O)[C@@H](OC(=O)c4ccccc4)[C@@H]4[C@]5(OC(C)=O)CO[C@@H]5C[C@H](O)[C@@]4(C)C(=O)[C@H](OC(C)=O)C(=C2C)C3(C)C)[C@@H](NC(=O)c2ccccc2)c2ccccc2)O1` (some centres undefined), the growth is 48.9%.

Turning to `CC1(C)C=Cc2c(ccc3c2[N+]([O-])=C2C3=C[C@@]34NC(=O)[C@]5(CCCN5C3=O)C[C@@H]4C2(C)C)O1`, the growth was 42.7%.

Regarding `O=C(O)C1C(C(=O)O)C2(Cl)C(Cl)=C(Cl)C1(Cl)C2(Cl)Cl` (centres undefined), the growth is 107% and 101%.

`CNC(=O)O/N=C(\SC)C(=O)N(C)C`: the growth was 97.7%.

As for `C[C@]12CCc3sc(Nc4ccc(F)cc4F)nc3C1=CC[C@@H]1[C@@H]2CC[C@]2(C)C(=O)CC[C@@H]12`, the growth is 45.2%.

Turning to `N#CC(C#N)=C(C#N)C#N`, the growth was 96%.

On to `N#CCC(=O)c1ccccc1`, for which the growth was 96.5%.

As to `O=C(O)c1ccc(=O)[nH]c1`, the growth is 101% and 103%.

With `CC[C@H](C)[C@H](NC(=O)CN(C)C)C(=O)N(C)[C@H](C[C@@H](OC(C)=O)c1nc(C(=O)NC23C4C5C2C2C3C4C52C(=O)OC)cs1)C(C)C` (some centres undefined), the growth is 21.6%.

Regarding `CNC(=O)Oc1ccc(Cl)cc1SSc1cc(Cl)ccc1OC(=O)NC`, the growth was 78.8%.

On to `CC(=O)OC1CC2(O)C(CCC3(C)C(c4ccc(=O)oc4)CCC32O)C2(C)CCC(OC3OC(CO)C(O)C(O)C3O)C=C12` (centres undefined), for which the growth is -55.6% (active).

Take `Oc1ccc(O)c(Cl)c1`: the growth was 90.4% and 102%.

Take `CC(=O)Nc1nc2c(s1)C1=CC[C@H]3[C@@H]4CC[C@H](OC(C)=O)[C@@]4(C)CC[C@@H]3[C@@]1(C)CC2`: the growth was 70.8%.

For `O=C(O)C(F)F`, the growth is 105%.

As for `CC[C@H](C)[C@H](NC(=O)C12CC(NC)(C1)C2)C(=O)N(C)[C@H](C[C@@H](OC(C)=O)c1nc(C(=O)N[C@@H](Cc2ccccc2)C[C@H](C)C(=O)OC)cs1)C(C)C`, the growth is 17.5%.

For the molecule `NC(=O)Oc1cc(OC(N)=O)cc(N(CCCl)CCCl)c1`, the growth was 28.5%.

Turning to `CC[PH+](CC)CC.O=COC1OC([S-])C(OC=O)C(OC=O)C1OC=O.[Au+]` (centres undefined), the growth was 1.43% (active).

As for `CCOC(=O)c1ccccc1C(=O)OCC`, the growth was 84%.

As to `C[C@@H]1C/C=C\C(=O)O[C@H](/C=C/C#C/C=C/C(C)(C)[C@@H](O)c2cccc(O)c2Br)[C@@H](C)/C=C/[C@H](C)C[C@H](OC(N)=O)C1`, the growth is 20.3%.

In the case of `Cc1c(C)c(N)c(C)c(C)c1N`, the growth is 83.8%.

With `Nc1ccc(P(=O)(O)O)cc1`, the growth was 101% and 98.4%.

For the molecule `OCCN=Cc1c[nH]c2ccccc12`, the growth is 100%.

On to `S=P(SP(=S)(c1ccccc1)c1ccccc1)(c1ccccc1)c1ccccc1`, for which the growth was 104%.

In the case of `CN1CCc2cc3c(cc2C1O)OCO3` (centres undefined), the growth is 102% and 109%.

For the molecule `Cc1cc(NC(=O)NCCCOc2ccc(N3C(N)=NC(N)=NC3(C)C)cc2Cl)ccc1S(=O)(=O)F`, the growth was 31.7%.

A further assay concerns OVCAR-5 ovarian. The description is as above. The following applies: 10 µM unless noted.
In the case of `CCCCn1c(=O)c(C(=O)NCc2ccccc2Cl)c(O)c2ccccc21`, the growth is 109%.

On to `O=C(NCCCN1CC1)Nc1cccc2ccccc12`, for which the growth was 105% and 113%.

`Oc1cc(N2CC2)c(O)cc1N1CC1`: the growth is 2.7% (active).

For the molecule `CC12CCC3C4CCC(=O)C=C4CCC3C1CC1CC(=O)OC12` (centres undefined), the growth was 107%.

As for `CCOP(=O)(OCC)C(=O)N(CC)CC`, the growth is 111%.

As to `C#Cc1cccc(Nc2nc(Cl)nc3cc(NC(=O)CF)ccc23)c1`, the growth is 78.7%.

Turning to `CC[C@H](C)[C@H](NC(=O)[C@H]1CCCCN1C)C(=O)N(C)[C@H](C(=O)NC12CC(C(=O)N[C@@H](Cc3ccccc3)C[C@H](C)C(=O)OC)(C1)C2)C(C)C`, the growth was 98.4%.

In the case of `CN1CCC2(CC1)C(C#N)C(=O)NC(=O)C2C#N` (centres undefined), the growth was 104%.

On to `CC12CCC3C(CCC4CC(O)CCC43C)C1CCC2=O` (centres undefined), for which the growth was 91.7%.

As to `C=CC[PH+](c1ccccc1)c1ccccc1.C=CC[PH+](c1ccccc1)c1ccccc1.[Pt+2].[S-]c1nc2ccccc2[nH]1.[S-]c1nc2ccccc2[nH]1`, the growth was -3.98% (active).

As for `Cc1cc[c-]cc1.Fc1c[c-]c(-c2ccccn2)c(F)c1.[Pt+2].c1ccc([PH+](c2ccccc2)c2ccccn2)cc1`, the growth is 63.9%.

In the case of `C=C[Se]CC(=O)/C=C/c1ccccc1`, the growth is 89.9%.

With `CCCCCCCCCCCCCCCCCC1OCC(COC(=O)O[C@@H](C(=O)O[C@H]2C[C@@]3(O)[C@@H](OC(=O)c4ccccc4)[C@@H]4[C@]5(OC(C)=O)CO[C@@H]5C[C@H](O)[C@@]4(C)C(=O)[C@H](OC(C)=O)C(=C2C)C3(C)C)[C@@H](NC(=O)c2ccccc2)c2ccccc2)O1` (some centres undefined), the growth is 55.5%.

As to `CC1(C)C=Cc2c(ccc3c2[N+]([O-])=C2C3=C[C@@]34NC(=O)[C@]5(CCCN5C3=O)C[C@@H]4C2(C)C)O1`, the growth was 56.6%.

With `O=C(O)C1C(C(=O)O)C2(Cl)C(Cl)=C(Cl)C1(Cl)C2(Cl)Cl` (centres undefined), the growth was 91.4% and 108%.

For the molecule `CNC(=O)O/N=C(\SC)C(=O)N(C)C`, the growth was 101%.

Regarding `C[C@]12CCc3sc(Nc4ccc(F)cc4F)nc3C1=CC[C@@H]1[C@@H]2CC[C@]2(C)C(=O)CC[C@@H]12`, the growth is 91.8%.

With `N#CC(C#N)=C(C#N)C#N`, the growth is 101%.

As for `N#CCC(=O)c1ccccc1`, the growth was 105%.

With `O=C(O)c1ccc(=O)[nH]c1`, the growth is 90.3% and 106%.

With `CC[C@H](C)[C@H](NC(=O)CN(C)C)C(=O)N(C)[C@H](C[C@@H](OC(C)=O)c1nc(C(=O)NC23C4C5C2C2C3C4C52C(=O)OC)cs1)C(C)C` (some centres undefined), the growth was 71.4%.

As to `CNC(=O)Oc1ccc(Cl)cc1SSc1cc(Cl)ccc1OC(=O)NC`, the growth was 121%.

Regarding `CC(=O)OC1CC2(O)C(CCC3(C)C(c4ccc(=O)oc4)CCC32O)C2(C)CCC(OC3OC(CO)C(O)C(O)C3O)C=C12` (centres undefined), the growth was -73.5% (active).

As for `Oc1ccc(O)c(Cl)c1`, the growth is 112% and 113%.

As for `CC(=O)Nc1nc2c(s1)C1=CC[C@H]3[C@@H]4CC[C@H](OC(C)=O)[C@@]4(C)CC[C@@H]3[C@@]1(C)CC2`, the growth is 92.7%.

As for `O=C(O)C(F)F`, the growth was 106%.

In the case of `CC[C@H](C)[C@H](NC(=O)C12CC(NC)(C1)C2)C(=O)N(C)[C@H](C[C@@H](OC(C)=O)c1nc(C(=O)N[C@@H](Cc2ccccc2)C[C@H](C)C(=O)OC)cs1)C(C)C`, the growth was 52.7%.

Consider `NC(=O)Oc1cc(OC(N)=O)cc(N(CCCl)CCCl)c1`, for which the growth is 91.3%.

On to `CC[PH+](CC)CC.O=COC1OC([S-])C(OC=O)C(OC=O)C1OC=O.[Au+]` (centres undefined), for which the growth was -98.5% (active).

As to `CCOC(=O)c1ccccc1C(=O)OCC`, the growth was 99.9%.

Turning to `C[C@@H]1C/C=C\C(=O)O[C@H](/C=C/C#C/C=C/C(C)(C)[C@@H](O)c2cccc(O)c2Br)[C@@H](C)/C=C/[C@H](C)C[C@H](OC(N)=O)C1`, the growth was 46.8%.

Take `Cc1c(C)c(N)c(C)c(C)c1N`: the growth is 85.1%.

For the molecule `Nc1ccc(P(=O)(O)O)cc1`, the growth was 97.6% and 99.8%.

In the case of `OCCN=Cc1c[nH]c2ccccc12`, the growth was 91%.

Turning to `S=P(SP(=S)(c1ccccc1)c1ccccc1)(c1ccccc1)c1ccccc1`, the growth was 95.2%.

Take `CN1CCc2cc3c(cc2C1O)OCO3` (centres undefined): the growth is 94.6% and 94.1%.

As for `Cc1cc(NC(=O)NCCCOc2ccc(N3C(N)=NC(N)=NC3(C)C)cc2Cl)ccc1S(=O)(=O)F`, the growth was 43.1%.
